The values that follow come from PubChem BioAssay.

Assay [1] relates to Wnt5a (protein binding on small-molecule microarray). The assay is described as follows: Wnt5a binders on small-molecule microarray, primary screen, biophysical, 635/667 nm fluorescence (AID 1142).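 Further: fluorescence read at 667 nm with signal to noise per printed feature.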 As to conditions: 635 nm fluorescence, higher = more signal.
Assay [2] can be described thus: cell viability in Huh7 cells, primary screen, cytotoxicity control for HCV replication inhibitor project, CellTiter-Glo luminescence, basal, 48 h (AID 1143).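 Further: Huh7 hepatoma cells carrying a hepatitis C replication reporter with no stimulus; test concentration not given here.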 As to conditions: Huh7 HCV replicon, higher = more signal, called active from +8 up or from −8 down.
Assay [3] is described as follows: P. aeruginosa biofilm formation inhibitors, primary screen, PAO1 strain, BacTiter-Glo luminescence, LB-PBS (AID 1144). The note with it: 12 h, higher = more signal.
The nature of assay [4]: CREB reporter modulators without forskolin, primary screen, cell-based, PC12, CRE-LacZ reporter, unstimulated (AID 1145). The note with it: no forskolin, luminescence, 4.5 h, higher = more signal, called active from +8 up or from −8 down.
Assay [5] is described as follows: CREB reporter modulators under forskolin, primary screen, cell-based, PC12, CRE-LacZ reporter, forskolin-stimulated (AID 1146).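 Further: PC12 cells with 6xCRE LacZ reporter stimulated by forskolin 10 µM; beta-galactosidase reporter signal reflecting CREB driven transcription.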 As to conditions: luminescence, 4.5 h, higher = more signal, called active from +8 up or from −8 down.
For assay [6], the target named is Streptavidin (Streptomyces avidinii) (UniProt P22629). The assay is described as follows: streptavidin binders on small-molecule microarray, primary screen, artefact control for SMM compound annotation, biophysical, 635/667 nm fluorescence (AID 1147).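 Further: signal reflects streptavidin binding to arrayed compounds as a control protein.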 As to conditions: streptavidin binding, higher = more signal.
Assay [7] can be described thus: small-molecule binders of probe aInhba, primary screen, biochemical, small-molecule microarray, 635/667 nm fluorescence (AID 1148).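 Further: score merges 667nm spot fluorescence with signal-to-noise for antibody binding to printed compounds.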 The note with it: higher = more signal.
Assay [8] concerns the target Torsin-1A (Homo sapiens) (UniProt O14656). Nature of the assay: torsin A binders from cell lysate, primary screen, small-molecule microarray, wild-type, 635/667 nm (AID 1149). The note with it: COS7 hTOR1A-WT lysate, 635 nm fluorescence, higher = more signal.
Assay [9] has the same target. Nature of the assay: small-molecule binders of mutant TOR1A in lysate, primary screen, cell lysate, small-molecule microarray, COS7 lysate, 635/667 nm fluorescence (AID 1150).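 Further: score pools 667 nm emission and signal to noise measuring lysate protein binding.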 As to conditions: COS7 hTOR1A mutant lysate, 635 nm fluorescence, higher = more signal.
Assay [10] deals with Sonic hedgehog protein (Shh). The assay is described as follows: small-molecule binders of Shh protein, primary screen, biochemical, small-molecule microarray, 635/667 nm fluorescence (AID 1151).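 Further: Shh protein binding to compounds spotted on small-molecule microarray slides; score combines spot fluorescence intensity with signal-to-noise across triplicate slides.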 As to conditions: small-molecule microarray binding, 635 nm fluorescence; higher = more signal.
A short description of assay [11]: E. coli DRC41 culture turbidity changes, primary screen, E. coli filamentation inducer project, strain DRC41, OD650, 48 h (AID 1152).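 Further: E. coli MC1000 strain DRC41 lacking acrAB efflux pump and sulA.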 As to conditions: E. coli DRC41 (acrAB sulA), higher = more signal, called active from +8 up or from −8 down.
Assay [12] in a line: small-molecule binders of probe aLefty1, primary screen, biochemical, small-molecule microarray, 635/667 nm fluorescence (AID 1153).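 Further: score merges spot fluorescence with signal-to-noise ratio from the scanned slide images.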 As to conditions: higher = more signal.
A short description of assay [13]: PSAC antagonists in infected red cells, primary screen, cell-based, P. falciparum Indochina, OD700, 1 h (AID 1154). As to conditions: P. falciparum Indochina infected RBC osmotic lysis, higher = more signal, called active from +8 up or from −8 down.
A short description of assay [14]: PSAC antagonists in infected red cells, primary screen, cell-based, P. falciparum Indochina, OD700, 2 h (AID 1155).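 Further: lysis reports solute entry through the parasite surface anion channel PSAC; channel blockers reduce lysis of infected cells.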 The note with it: P. falciparum Indochina infected erythrocytes, osmotic lysis OD700; higher = more signal, called active from +8 up or from −8 down.
Assay [15] in a line: osmotic lysis modulators in infected erythrocytes, primary screen, PSAC antagonist project, cell-based, P. falciparum Indochina, OD700, 3 h (AID 1156). As to conditions: higher = more signal, called active from +8 up or from −8 down.
The nature of assay [16]: PSAC antagonists in infected red cells, primary screen, cell-based, P. falciparum Indochina, OD700, 18 h (AID 1157). As to conditions: P. falciparum Indochina infected erythrocytes, osmotic lysis OD700, 18 h; higher = more signal, called active from +8 up or from −8 down.
Assay [17] in a line: modulators of S6 phosphorylation in cells, primary screen, cell-based, A549, cytoblot, luminescence, serum-stimulated (AID 1158).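 Further: serum-stimulated A549 lung adenocarcinoma cells; signal is phosphorylated S6 detected by cytoblot immunostaining with HRP secondary.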 As to conditions: A549 phospho-S6 cytoblot, 5 h, higher = more signal.
The target in assay [18] is NADPH oxidase 2 (Homo sapiens) (UniProt P04839). Nature of the assay: NOX2-dependent H2O2 signal modulators, primary screen, NOX inhibitor project, cell-based, HEK293-NOX2, PMA-stimulated, Amplex Red fluorescence (AID 1159). Further: test concentration not given here. As to conditions: 45 min, higher = more signal, called active from +8 up or from −8 down.
For assay [19], the target named is NADPH oxidase 4 (Homo sapiens) (UniProt Q9NPH5). The assay is described as follows: NOX4-dependent H2O2 signal modulators, primary screen, NOX inhibitor project, cell-based, HEK293-NOX4, tetracycline-induced, Amplex Red fluorescence (AID 1160). The note with it: 45 min, higher = more signal, called active from +8 up or from −8 down.
Assay [20] addresses NADPH oxidase 5 (Homo sapiens) (UniProt Q96PH1). Nature of the assay: NOX5-dependent H2O2 signal modulators, primary screen, NOX inhibitor project, cell-based, HEK293-NOX5, Amplex Red fluorescence (AID 1161). As to conditions: HEK293-NOX5, ionomycin, 45 min, higher = more signal.

Active and inactive are the calls of the source. Unless noted, how the calls were made is not given here.

Torsin-1A (Homo sapiens), sequence (O14656 whole entry, looked up): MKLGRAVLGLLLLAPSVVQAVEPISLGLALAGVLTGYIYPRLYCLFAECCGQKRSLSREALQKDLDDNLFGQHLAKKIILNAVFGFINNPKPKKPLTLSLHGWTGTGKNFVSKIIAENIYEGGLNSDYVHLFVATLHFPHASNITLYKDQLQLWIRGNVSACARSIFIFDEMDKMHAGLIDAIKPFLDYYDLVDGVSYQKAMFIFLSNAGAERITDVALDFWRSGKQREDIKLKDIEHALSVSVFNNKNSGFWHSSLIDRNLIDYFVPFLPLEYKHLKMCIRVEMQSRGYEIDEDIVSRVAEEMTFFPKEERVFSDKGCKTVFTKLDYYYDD
NADPH oxidase 2 (Homo sapiens), sequence (P04839 whole entry, looked up): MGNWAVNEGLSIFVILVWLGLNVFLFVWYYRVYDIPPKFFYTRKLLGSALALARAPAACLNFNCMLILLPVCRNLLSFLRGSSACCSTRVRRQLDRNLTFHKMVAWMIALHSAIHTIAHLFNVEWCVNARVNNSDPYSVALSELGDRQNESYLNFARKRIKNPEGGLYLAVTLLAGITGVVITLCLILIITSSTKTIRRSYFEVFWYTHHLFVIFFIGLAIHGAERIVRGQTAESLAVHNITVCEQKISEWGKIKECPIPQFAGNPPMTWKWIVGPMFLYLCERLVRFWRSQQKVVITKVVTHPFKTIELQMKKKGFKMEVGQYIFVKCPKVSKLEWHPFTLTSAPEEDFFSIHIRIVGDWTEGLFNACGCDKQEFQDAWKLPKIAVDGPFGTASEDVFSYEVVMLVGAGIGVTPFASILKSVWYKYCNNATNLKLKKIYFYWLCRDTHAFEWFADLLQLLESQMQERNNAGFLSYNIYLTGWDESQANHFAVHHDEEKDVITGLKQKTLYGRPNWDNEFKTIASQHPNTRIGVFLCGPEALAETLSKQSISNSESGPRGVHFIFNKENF
NADPH oxidase 5 (Homo sapiens), sequence (Q96PH1 whole entry, looked up): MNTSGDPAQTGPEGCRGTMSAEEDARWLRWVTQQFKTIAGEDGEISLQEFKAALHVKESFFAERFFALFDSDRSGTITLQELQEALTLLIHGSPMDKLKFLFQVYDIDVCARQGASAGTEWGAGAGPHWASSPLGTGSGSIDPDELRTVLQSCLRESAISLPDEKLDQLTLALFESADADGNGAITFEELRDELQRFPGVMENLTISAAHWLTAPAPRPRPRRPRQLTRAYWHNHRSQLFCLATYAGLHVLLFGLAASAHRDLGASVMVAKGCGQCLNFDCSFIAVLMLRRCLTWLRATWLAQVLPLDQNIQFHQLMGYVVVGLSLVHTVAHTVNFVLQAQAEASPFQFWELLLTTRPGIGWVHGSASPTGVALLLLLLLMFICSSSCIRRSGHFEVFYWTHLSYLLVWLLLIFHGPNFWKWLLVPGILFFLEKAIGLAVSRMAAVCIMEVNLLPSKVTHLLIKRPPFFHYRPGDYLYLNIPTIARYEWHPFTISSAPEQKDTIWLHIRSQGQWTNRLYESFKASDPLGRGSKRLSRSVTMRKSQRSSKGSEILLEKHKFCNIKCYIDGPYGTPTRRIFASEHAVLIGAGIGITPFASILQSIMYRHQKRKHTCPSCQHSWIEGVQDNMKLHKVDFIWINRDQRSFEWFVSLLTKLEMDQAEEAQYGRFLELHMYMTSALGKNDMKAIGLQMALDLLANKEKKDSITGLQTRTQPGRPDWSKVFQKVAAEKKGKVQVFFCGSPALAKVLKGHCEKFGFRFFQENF
Streptavidin (Streptomyces avidinii), sequence (P22629 whole entry, looked up): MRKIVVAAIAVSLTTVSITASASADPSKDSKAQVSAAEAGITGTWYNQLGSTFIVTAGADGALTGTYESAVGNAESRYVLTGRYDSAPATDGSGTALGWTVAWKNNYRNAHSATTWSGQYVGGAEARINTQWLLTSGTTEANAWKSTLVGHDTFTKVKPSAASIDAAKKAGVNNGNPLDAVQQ
NADPH oxidase 4 (Homo sapiens), sequence (Q9NPH5 whole entry, looked up): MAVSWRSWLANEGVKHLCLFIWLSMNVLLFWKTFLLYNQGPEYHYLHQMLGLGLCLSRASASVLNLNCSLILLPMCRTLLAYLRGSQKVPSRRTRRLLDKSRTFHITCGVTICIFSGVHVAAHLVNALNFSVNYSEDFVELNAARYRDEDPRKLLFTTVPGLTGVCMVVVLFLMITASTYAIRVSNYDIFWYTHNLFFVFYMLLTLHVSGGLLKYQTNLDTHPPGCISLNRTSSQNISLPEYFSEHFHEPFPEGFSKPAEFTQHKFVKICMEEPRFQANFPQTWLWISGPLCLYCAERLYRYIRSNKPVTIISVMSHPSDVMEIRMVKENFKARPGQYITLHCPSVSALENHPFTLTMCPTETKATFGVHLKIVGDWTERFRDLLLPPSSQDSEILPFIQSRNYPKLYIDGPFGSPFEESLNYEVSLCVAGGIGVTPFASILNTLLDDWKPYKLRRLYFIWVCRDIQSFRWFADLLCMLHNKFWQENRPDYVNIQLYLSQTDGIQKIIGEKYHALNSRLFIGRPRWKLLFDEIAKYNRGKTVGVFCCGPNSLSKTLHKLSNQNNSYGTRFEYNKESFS

Turning to `COC(=O)[C@@]1(Cc2ccc(OC)cc2)[C@H]2c3cc(C(=O)N(C)C)n(Cc4ccc(OC(F)(F)F)cc4)c3C[C@H]2CN1C(=O)c1ccccc1`, the composite z-score in assay [1] was -0.223; in assay [6], 0.539; in assay [7] it was 0.185; in the assay with Torsin-1A (Homo sapiens) [8] it was -0.178; in the assay with Torsin-1A (Homo sapiens) [9], 0.555; in assay [10], -0.955. In assay [12], this compound gave a composite z-score of 0.407. Moreover, the z-score in [2] is -2.6 (inactive); in assay [3], 0.043 (inactive); in [4] it was 4.4 (inactive); in assay [5], 74 (active); in assay [11], -1.81 (inactive); in assay [13], 0.404 (inactive). Further, the z-score in [14] is 0.542 (inactive); in assay [15], 0.219 (inactive); in assay [16], 0.569 (inactive); in assay [17], -1.19; in assay [18] it was 0.262 (inactive); in assay [19], -0.787 (inactive). In [20], the z-score is -0.499.
Turning to `[N-]=[N+]=Nc1ccccc1[C@H]1OC(c2ccc(OCCCO)cc2)=N[C@@]1(Cc1ccccc1)C(=O)NCCN1CCOCC1`, the composite z-score in assay [1] was found to be 1.47; in assay [6] it was 1.32; in assay [7] it was 0.936; in the assay with Torsin-1A (Homo sapiens) [8] it was 0.596; with Torsin-1A (Homo sapiens) [9] it was 0.0723; in [10], 1.44. Further, in [12], the composite z-score was determined as 0.31. In addition, the z-score was -3.37 (inactive) in assay [2]; -0.395 (inactive) in [3]; -0.697 (inactive) in assay [4]; -1.62 (inactive) in assay [5]; 0.378 (inactive) in assay [11]; 33.5 (active) in [13]. Besides, the z-score in [14] was 30.9 (active); in assay [15], 2.73 (inactive); in assay [16], 8.84 (active); in assay [17], 0.138; in assay [18], -1 (inactive); in assay [19] it was 0.585 (inactive). In assay [20], this compound came in with a z-score of 1.57.
With `COC(=O)[C@@]1(Cc2ccc(F)cc2)[C@H]2c3cc(C(=O)N(C)C)n(Cc4ccc(OC(F)(F)F)cc4)c3C[C@H]2CN1C(=O)c1ccccc1`, the composite z-score in assay [1] was 0.0007; in [6], 0.686; in assay [7], 0.0633; in the assay with Torsin-1A (Homo sapiens) [8], 0.296; with Torsin-1A (Homo sapiens) [9], 0.569; in assay [10] it was -0.817. Further, in assay [12], the composite z-score came out at 0.651. Further, the z-score in [2] was 0.875 (inactive); in [3], -0.362 (inactive); in assay [4], 0.397 (inactive); in assay [5], 0.391 (inactive); in assay [11], -1.4 (inactive); in assay [13], -0.0341 (inactive). The z-score in assay [14] is 0.673 (inactive); in assay [15] it was -0.0751 (inactive); in [16] it was 0.692 (inactive); in assay [17], -0.139; in assay [18], 0.195 (inactive); in [19], -0.44 (inactive). In [20], this compound registered a z-score of 0.205.
Regarding `COC(=O)C1(CC(C)C)C=C2C(=C(c3ccccc3)C(=O)C2C)CN1` (stereo not given), the composite z-score in [1] is 0.894; in assay [6] it was 0.246; in assay [7], 0.613; in the assay with Torsin-1A (Homo sapiens) [8] it was -0.0212; in the assay with Torsin-1A (Homo sapiens) [9] it was 1.3; in assay [10], 1.75. This compound had a composite z-score in assay [12] of 1.58. Moreover, the z-score in assay [2] was -0.207 (inactive); in [3], 0.279 (inactive); in [4], 0.966 (inactive); in assay [5], 1.64 (inactive); in [11], -1.03 (inactive); in [13], 1.28 (inactive). Besides, the z-score in [14] is -0.382 (inactive); in assay [15], 0.806 (inactive); in [16], 0.323 (inactive); in assay [17], 0.54; in assay [18] it was -0.00718 (inactive); in assay [19], -1.48 (inactive). The z-score in assay [20] is -2.44.
`COCCOC(=O)N1C(=O)[C@@]2(c3cc(C#CC4(O)CCCCCC4)ccc31)[C@H](C(=O)Nc1nc3ccccc3s1)[C@H]1C(=O)O[C@H](c3ccccc3)[C@H](c3ccccc3)N1[C@@H]2c1ccc(O)cc1`: the composite z-score in [1] worked out at 0.62; in assay [6], 0.857; in assay [7], 0.117; with Torsin-1A (Homo sapiens) [8], 0.878; with Torsin-1A (Homo sapiens) [9], 0.753; in assay [10] it was 1.52. The same compound gave a composite z-score in assay [12] of 0.219. In addition, the z-score is -0.804 (inactive) in [2]; -0.374 (inactive) in assay [3]; 0.245 (inactive) in assay [4]; 7.33 (inactive) in [5]; 0.0662 (inactive) in assay [11]; 0.4 (inactive) in [13]. The z-score was 0.925 (inactive) in [14]; -0.186 (inactive) in assay [15]; 1.47 (inactive) in [16]; -0.335 in assay [17]; 1.01 (inactive) in assay [18]; 0.286 (inactive) in assay [19]. In assay [20], this compound yielded a z-score of 0.785.
On to `CCCN1C(=O)[C@]2(Cc3ccccc31)N=C(c1ccc(OCCCO)cc1)O[C@@H]2c1ccccc1`, for which the composite z-score was 0.489 in [1]; 0.899 in assay [6]; -0.0087 in [7]; 0.738 with Torsin-1A (Homo sapiens) [8]; 0.423 in the assay with Torsin-1A (Homo sapiens) [9]; 1.12 in [10]. This compound also came in with a composite z-score in [12] of 0.643. In addition, the z-score in assay [2] was -5.07 (inactive); in assay [3] it was -2.3 (inactive); in assay [4], 0.344 (inactive); in [5], -0.647 (inactive); in assay [11], -0.753 (inactive); in [13] it was 30.9 (active). Moreover, the z-score in assay [14] is 25.5 (active); in assay [15], 3.13 (inactive); in assay [16], 2.19 (inactive); in assay [17] it was 0.117; in assay [18], -3 (inactive); in assay [19] it was -0.843 (inactive). Moreover, in assay [20], the z-score is -1.8.
`COc1ccc(C(=O)Nc2ccc(CN3C(=O)[C@]4(O[C@H](CC(=O)N5Cc6ccccc6C[C@H]5CO)[C@@H]([Si](C)(C)c5ccc(OC)cc5)[C@@H]4C)c4ccccc43)cc2)cc1`: the composite z-score in assay [1] was 0.307; in assay [6] it was 0.134; in assay [7] it was -0.132; with Torsin-1A (Homo sapiens) [8], 0.851; with Torsin-1A (Homo sapiens) [9], 0.93; in assay [10] it was 2.04. The same compound returned a composite z-score in [12] of 0.0004. Also, the z-score is -3.81 (inactive) in assay [2]; 0.556 (inactive) in [3]; -0.011 (inactive) in assay [4]; -0.6 (inactive) in assay [5]; -0.298 (inactive) in assay [11]; 3.15 (inactive) in [13]. For the same compound, the z-score in assay [14] was 1.5 (inactive); in [15], 1.15 (inactive); in assay [16], 0.941 (inactive); in assay [17], 0.383; in assay [18] it was 0.545 (inactive); in [19] it was -0.307 (inactive). Further, the z-score in assay [20] was found to be 2.12.
`COC(=O)[C@@]1(Cc2ccccc2)[C@H]2c3cc(C(=O)N(C)C)n(Cc4ccc(C)o4)c3C[C@H]2CN1C(=O)c1ccccc1`: the composite z-score is 1.28 in assay [1]; 2.31 in [6]; 1.44 in assay [7]; 0.125 with Torsin-1A (Homo sapiens) [8]; 0.751 with Torsin-1A (Homo sapiens) [9]; 0.406 in [10]. Besides, the composite z-score in [12] was 1.25. The z-score was -4.01 (inactive) in assay [2]; -0.142 (inactive) in assay [3]; -0.185 (inactive) in [4]; 0.2 (inactive) in assay [5]; -1.91 (inactive) in assay [11]; 2.55 (inactive) in assay [13]. Moreover, the z-score in [14] is -0.381 (inactive); in [15], 0.541 (inactive); in assay [16] it was -1.54 (inactive); in assay [17], 1.97; in assay [18], -3.27 (inactive); in assay [19], -2.44 (inactive). Also, in assay [20], the z-score was -4.77.
